Source: the supplement of paper PMC10849652
The full data set covers some 7,900 targets. This sample favours those with a hit. About 0.6% of all pairs of compound and target were hits. Unmarked numbers belong to inactive results.

UniProt Q02790, sequence (Q02790 whole entry, looked up): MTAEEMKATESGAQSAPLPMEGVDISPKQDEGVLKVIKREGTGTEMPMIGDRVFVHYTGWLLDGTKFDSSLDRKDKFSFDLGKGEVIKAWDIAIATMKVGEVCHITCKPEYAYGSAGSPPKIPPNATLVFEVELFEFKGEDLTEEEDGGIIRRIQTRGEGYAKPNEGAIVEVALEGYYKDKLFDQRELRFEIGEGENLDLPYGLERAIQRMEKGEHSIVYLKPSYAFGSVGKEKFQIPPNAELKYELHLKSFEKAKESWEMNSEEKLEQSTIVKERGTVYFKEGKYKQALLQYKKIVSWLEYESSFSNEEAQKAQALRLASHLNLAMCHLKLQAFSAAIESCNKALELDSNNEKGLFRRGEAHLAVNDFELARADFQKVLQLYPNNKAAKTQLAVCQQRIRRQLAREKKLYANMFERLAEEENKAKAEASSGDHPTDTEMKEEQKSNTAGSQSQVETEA
UniProt Q00688, sequence (Q00688 whole entry, looked up): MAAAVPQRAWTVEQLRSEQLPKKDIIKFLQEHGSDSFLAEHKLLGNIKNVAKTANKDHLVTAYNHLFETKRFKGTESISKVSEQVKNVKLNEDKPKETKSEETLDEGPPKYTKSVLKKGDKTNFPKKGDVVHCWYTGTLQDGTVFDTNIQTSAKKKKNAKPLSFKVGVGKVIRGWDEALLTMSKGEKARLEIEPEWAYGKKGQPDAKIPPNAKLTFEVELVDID
UniProt P22570, sequence (P22570 whole entry, looked up): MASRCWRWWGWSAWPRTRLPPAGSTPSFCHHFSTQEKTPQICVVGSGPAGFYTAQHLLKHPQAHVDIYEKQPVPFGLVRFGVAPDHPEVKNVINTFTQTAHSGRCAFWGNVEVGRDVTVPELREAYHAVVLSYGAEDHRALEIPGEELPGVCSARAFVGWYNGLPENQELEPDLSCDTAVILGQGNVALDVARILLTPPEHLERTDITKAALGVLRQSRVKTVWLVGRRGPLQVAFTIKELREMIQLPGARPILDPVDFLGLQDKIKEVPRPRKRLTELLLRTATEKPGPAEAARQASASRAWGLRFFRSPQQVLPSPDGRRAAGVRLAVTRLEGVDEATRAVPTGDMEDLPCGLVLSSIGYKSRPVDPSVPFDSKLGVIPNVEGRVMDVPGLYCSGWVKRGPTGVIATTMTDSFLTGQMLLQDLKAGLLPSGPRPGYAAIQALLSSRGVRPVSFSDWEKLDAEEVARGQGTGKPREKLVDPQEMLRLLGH
UniProt P15104, sequence (P15104 whole entry, looked up): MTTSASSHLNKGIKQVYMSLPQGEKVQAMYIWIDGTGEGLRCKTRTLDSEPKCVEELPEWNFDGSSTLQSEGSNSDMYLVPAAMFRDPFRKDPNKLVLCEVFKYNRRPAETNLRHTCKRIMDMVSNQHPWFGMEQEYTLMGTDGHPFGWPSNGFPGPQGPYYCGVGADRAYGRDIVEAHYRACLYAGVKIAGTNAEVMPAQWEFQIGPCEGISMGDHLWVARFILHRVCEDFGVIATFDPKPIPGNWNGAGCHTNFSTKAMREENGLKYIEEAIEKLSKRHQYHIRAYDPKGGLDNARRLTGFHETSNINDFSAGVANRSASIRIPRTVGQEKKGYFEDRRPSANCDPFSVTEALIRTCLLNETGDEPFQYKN
UniProt Q9UKN8, sequence (Q9UKN8 whole entry, looked up): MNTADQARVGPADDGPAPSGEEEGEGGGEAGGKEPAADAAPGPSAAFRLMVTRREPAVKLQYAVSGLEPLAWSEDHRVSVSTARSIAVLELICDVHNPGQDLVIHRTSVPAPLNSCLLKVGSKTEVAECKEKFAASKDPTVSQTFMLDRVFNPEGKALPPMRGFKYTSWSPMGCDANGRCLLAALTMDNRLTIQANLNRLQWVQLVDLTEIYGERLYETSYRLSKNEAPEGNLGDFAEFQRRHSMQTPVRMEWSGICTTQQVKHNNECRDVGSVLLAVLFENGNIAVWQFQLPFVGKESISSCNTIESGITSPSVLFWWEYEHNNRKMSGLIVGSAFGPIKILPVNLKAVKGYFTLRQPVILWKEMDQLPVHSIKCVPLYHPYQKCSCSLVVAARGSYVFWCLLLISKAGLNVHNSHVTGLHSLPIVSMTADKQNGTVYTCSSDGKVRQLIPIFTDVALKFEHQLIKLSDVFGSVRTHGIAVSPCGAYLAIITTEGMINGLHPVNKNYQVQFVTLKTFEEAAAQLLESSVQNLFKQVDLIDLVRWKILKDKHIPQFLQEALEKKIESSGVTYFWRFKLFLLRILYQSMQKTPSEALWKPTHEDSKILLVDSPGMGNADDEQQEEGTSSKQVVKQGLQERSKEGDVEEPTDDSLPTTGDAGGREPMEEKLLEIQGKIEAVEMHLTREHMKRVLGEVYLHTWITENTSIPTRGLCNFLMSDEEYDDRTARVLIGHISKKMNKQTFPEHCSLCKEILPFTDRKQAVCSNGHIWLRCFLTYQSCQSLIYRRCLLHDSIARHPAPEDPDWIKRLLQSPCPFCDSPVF
UniProt Q8TEQ6, sequence (Q8TEQ6 whole entry, looked up): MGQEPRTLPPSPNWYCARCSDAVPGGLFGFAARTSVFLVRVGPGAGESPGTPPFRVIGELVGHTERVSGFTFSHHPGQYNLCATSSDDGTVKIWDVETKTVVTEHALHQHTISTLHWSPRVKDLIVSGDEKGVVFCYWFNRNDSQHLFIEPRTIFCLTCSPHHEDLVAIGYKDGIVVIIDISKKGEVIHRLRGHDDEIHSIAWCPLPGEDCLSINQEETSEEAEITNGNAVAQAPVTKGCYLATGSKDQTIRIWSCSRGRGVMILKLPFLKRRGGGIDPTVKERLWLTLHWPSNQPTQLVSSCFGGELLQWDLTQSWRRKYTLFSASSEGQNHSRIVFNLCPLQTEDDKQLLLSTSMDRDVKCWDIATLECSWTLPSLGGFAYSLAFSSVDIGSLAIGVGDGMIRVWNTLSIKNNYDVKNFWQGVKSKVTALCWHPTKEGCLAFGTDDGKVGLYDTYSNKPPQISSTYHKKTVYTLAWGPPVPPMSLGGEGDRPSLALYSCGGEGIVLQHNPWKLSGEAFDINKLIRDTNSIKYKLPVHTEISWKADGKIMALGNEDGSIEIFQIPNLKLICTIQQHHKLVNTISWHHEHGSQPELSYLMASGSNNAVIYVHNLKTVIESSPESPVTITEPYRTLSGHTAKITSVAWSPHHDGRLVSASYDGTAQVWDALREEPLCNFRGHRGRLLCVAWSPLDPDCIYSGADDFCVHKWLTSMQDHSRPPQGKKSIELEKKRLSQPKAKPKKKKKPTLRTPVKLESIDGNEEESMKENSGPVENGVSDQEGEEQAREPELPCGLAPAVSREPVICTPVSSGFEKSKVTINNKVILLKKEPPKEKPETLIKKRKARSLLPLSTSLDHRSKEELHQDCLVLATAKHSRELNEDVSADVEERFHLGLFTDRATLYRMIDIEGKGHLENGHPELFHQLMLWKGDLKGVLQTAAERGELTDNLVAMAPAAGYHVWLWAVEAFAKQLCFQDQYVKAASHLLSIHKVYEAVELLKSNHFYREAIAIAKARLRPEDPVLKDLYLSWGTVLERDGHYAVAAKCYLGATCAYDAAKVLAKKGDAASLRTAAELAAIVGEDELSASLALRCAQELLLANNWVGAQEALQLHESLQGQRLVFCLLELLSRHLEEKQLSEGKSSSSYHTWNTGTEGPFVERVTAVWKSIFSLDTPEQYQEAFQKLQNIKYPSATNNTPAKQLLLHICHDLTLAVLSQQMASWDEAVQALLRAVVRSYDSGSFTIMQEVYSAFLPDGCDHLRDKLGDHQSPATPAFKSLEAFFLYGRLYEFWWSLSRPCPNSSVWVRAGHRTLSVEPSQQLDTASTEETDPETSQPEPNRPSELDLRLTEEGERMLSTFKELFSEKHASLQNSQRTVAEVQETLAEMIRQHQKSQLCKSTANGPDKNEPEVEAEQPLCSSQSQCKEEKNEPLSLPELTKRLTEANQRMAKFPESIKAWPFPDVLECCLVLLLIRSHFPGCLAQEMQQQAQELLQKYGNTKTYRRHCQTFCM
UniProt Q6P3S6, sequence (Q6P3S6 whole entry, looked up): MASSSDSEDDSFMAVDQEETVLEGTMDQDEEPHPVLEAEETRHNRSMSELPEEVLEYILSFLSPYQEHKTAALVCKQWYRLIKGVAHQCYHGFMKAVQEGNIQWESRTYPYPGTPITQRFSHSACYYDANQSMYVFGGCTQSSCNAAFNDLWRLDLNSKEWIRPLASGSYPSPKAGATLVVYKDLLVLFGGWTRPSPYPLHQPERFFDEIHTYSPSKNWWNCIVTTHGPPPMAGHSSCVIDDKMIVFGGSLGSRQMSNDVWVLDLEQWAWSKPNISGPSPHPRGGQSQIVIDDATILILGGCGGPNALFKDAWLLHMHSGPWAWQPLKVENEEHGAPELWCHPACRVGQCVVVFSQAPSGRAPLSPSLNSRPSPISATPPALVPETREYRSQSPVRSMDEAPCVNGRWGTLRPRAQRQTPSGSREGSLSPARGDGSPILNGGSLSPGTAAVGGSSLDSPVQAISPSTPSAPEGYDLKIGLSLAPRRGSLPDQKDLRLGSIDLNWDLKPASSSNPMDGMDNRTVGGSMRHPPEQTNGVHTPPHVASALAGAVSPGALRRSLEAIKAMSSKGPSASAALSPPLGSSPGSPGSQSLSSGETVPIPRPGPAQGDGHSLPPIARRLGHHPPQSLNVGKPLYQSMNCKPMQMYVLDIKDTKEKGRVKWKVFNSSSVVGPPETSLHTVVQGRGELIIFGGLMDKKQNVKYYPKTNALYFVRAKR
UniProt P52597, sequence (P52597 whole entry, looked up): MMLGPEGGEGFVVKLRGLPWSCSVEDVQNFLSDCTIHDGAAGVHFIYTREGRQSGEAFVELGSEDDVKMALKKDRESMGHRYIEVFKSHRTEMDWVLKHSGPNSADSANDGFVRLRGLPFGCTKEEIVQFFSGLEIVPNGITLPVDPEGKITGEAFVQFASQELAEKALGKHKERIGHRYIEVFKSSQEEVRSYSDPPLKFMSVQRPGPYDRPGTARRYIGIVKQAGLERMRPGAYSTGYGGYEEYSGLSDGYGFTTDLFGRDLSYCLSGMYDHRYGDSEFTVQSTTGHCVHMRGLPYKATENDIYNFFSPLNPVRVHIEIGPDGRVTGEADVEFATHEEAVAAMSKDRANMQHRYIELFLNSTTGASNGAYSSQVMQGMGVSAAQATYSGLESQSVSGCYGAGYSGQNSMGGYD

What follows are targets tested with CC(C)C1=C2N=C(C=C(N2N=C1)NCC3=CC=CC=C3)NCCCCCCN (assay: log2 fold change, soluble protein after heating vs DMSO (PISA); higher = thermal stabilisation; K562 cells, 10 uM, 30 min; active = over 0.2 and 3.5 SD of the protein, either way, in both replicates (recomputed)).
Method in brief: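 Quantification of soluble protein used TMTpro 16plex LC-MS/MS, with channel sums equalised. Samples were the supernatant after 21,000xg for 90 min of pooled aliquots from K562 cells (2×10^6 cells/mL) treated with 10 μM compound for 30 min, heated for 3 min over 48°C-58°C, and extracted in PBS with 0.5% NP-40 at 4°C. Values, from duplicates, describe thermal stability against control samples on a log2 fold-change scale.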
HADHB (UniProt P55084) gave a log2 fold change of 0.37.
With GDPD1 (UniProt Q8N9F7) the log2 fold change was 0.04.
In the case of HBZ (UniProt P02008), the log2 fold change is reported as 0.102.
With FNTA (UniProt P49354) the log2 fold change was 0.016.
In the case of FUBP3 (UniProt Q96I24), the log2 fold change is reported as 0.15.
Target FAM91A1 (UniProt Q658Y4) has a log2 fold change of -0.041.
In the case of GTF3C4 (UniProt Q9UKN8), the log2 fold change is reported as 0.038.
With HSPA8 (UniProt E9PK54) the log2 fold change was 0.141.
Work on GNPAT (UniProt O15228) yielded a log2 fold change of -0.018.
Target GTF2A2 (UniProt P52657) has a log2 fold change of 0.051.
Target HBA1 (UniProt P69905) has a log2 fold change of 0.094.
GDI1 (UniProt P31150) gave a log2 fold change of 0.04.
For HMOX2 (UniProt P30519), the log2 fold change was 0.08.
HMGN2 (UniProt P05204) was tested, and the log2 fold change was 0.128.
With GYG1 (UniProt P46976) the log2 fold change was -0.114.
For FKBP3 (UniProt Q00688), the log2 fold change was 0.023.
For HEATR5B (UniProt Q9P2D3), the log2 fold change was -0.063.
FKBP4 (UniProt Q02790) was tested, and the log2 fold change was -0.094.
H2AFX (UniProt P16104) was tested, and the log2 fold change was -0.008.
GUSB (UniProt P08236) was tested, and the log2 fold change was 0.025.
HDAC6 (UniProt Q9UBN7) showed a log2 fold change of 0.069.
Work on FBXO42 (UniProt Q6P3S6) yielded a log2 fold change of -0.169.
In the case of HP1BP3 (UniProt Q5SSJ5), the log2 fold change is reported as -0.031.
GEMIN5 (UniProt Q8TEQ6) was tested, and the log2 fold change was -0.422 (active).
With HSD17B12 (UniProt Q53GQ0) the log2 fold change was 0.22.
In the case of HNRNPF (UniProt P52597), the log2 fold change is reported as -0.279 (active).
Target GALNT2 (UniProt Q10471) has a log2 fold change of -0.021.
For IFT80 isoform 3 (UniProt Q9P2H3), the log2 fold change was -0.113.
GEMIN6 (UniProt Q8WXD5) gave a log2 fold change of -0.012.
For FDPS (UniProt P14324), the log2 fold change was -0.63 (active).
GNAS (UniProt Q5JWF2) gave a log2 fold change of 0.041.
With GOPC (UniProt Q9HD26) the log2 fold change was 0.046.
Target FDXR isoform 7 (UniProt P22570) has a log2 fold change of -0.091.
In the case of HECTD1 (UniProt Q9ULT8), the log2 fold change is reported as -0.091.
Target GLUL (UniProt P15104) has a log2 fold change of 0.058.
